# Data as given in PubChem BioAssay.
# The source made the active and inactive calls. Unless noted, the rule behind the calls is not given here.
# Columns and labels:
# [1] = compounds binding Alexa647 anti-His antibody – biochemical, small-molecule microarray, 635 nm fluorescence, artefact control for SMM control protein annotation, primary screen (AID 1128); conditions: higher = more signal;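 note: score merges feature fluorescence with signal-to-noise for each printed compound spot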
# [2] = system: Human papillomavirus type 1a E7 protein (residues 1-88); experiment: HPV1a E7 small-molecule binders, primary screen, biochemical, small-molecule microarray, residues 1-88, 635 nm (AID 1129); conditions: small-molecule microarray binding, fluorescence 635 nm; higher = more signal
# [3] = target: Focal adhesion kinase 1 (Homo sapiens) (UniProt Q05397); experiment: PTK2 protein binding on printed compound slides – biochemical, small-molecule microarray, 635/667 nm fluorescence, BSA, DTT, primary screen (AID 1130); conditions: 635 nm fluorescence, higher = more signal;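 note: composite of spot emission at 667 nm and signal to noise over triplicate slides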
# [4] = system: Fibrinogen (Alexa647-labelled); experiment: Alexa647-fibrinogen binding to printed small molecules – biochemical, small-molecule microarray, 635/667 nm fluorescence, artefact control for SMM control-protein annotation, profiling panel (AID 1131); conditions: fibrinogen-A647 binding fluorescence, higher = more signal;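 note: z-score merges 667 nm fluorescence with per-spot signal-to-noise over triplicate slides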
# [5] = target: Follistatin (Homo sapiens) (UniProt P19883); experiment: FST protein binding to printed compounds – biochemical, small-molecule microarray, 635/667 nm fluorescence, primary screen (AID 1132); conditions: 635 nm fluorescence, higher = more signal
# [6] = target: Fibroblast growth factor 2 (Homo sapiens) (UniProt P09038); experiment: basic fibroblast growth factor binding to printed compounds – biochemical, small-molecule microarray, 635/667 nm fluorescence, primary screen (AID 1133); conditions: FGF2, fluorescence 635/667, higher = more signal
# [7] = JC-1 mitochondrial potential readout, lung cancer cells – cell-based, A549, JC-1 fluorescence, basal, 24 h, 100 nL, profiling panel (AID 1138); conditions: higher = more signal;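 note: A549 lung adenocarcinoma cells under basal conditions with no added stimulus; test concentration not given here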
# [8] = system: Lefty1; experiment: Lefty1 protein binding to printed compounds – biochemical, small-molecule microarray, 635/667 nm fluorescence, primary screen (AID 1139); conditions: fluorescence 635/667, higher = more signal
# [9] = system: wheat germ agglutinin (Triticum aestivum), Alexa647-labelled; experiment: Alexa647-WGA lectin binding to printed small molecules – biochemical, small-molecule microarray, 635/667 nm fluorescence, artefact control for SMM control-protein annotation, profiling panel (AID 1140); conditions: WGA-A647 binding, 635 nm fluorescence, higher = more signal;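 note: score merges 667 nm feature emission with signal to noise over triplicate slides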
# [10] = target: Luciferin 4-monooxygenase (Photinus pyralis) (UniProt P08659); experiment: inhibition of purified Photinus pyralis luciferase – biochemical, luminescence, purified enzyme, 2006 set, primary screen (AID 1141); conditions: purified firefly luciferase, SteadyGlo luminescence, 30 min; higher = more signal, called active from +8 up or from −8 down;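 note: cell-free assay with purified firefly luciferase at 100 ng per well in PBS; test concentration not given here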
# [11] = system: Wnt5a (protein binding on small-molecule microarray); experiment: small molecules binding Wnt5a protein – biophysical, small-molecule microarray, 635/667 nm fluorescence, primary screen (AID 1142); conditions: 635 nm fluorescence, higher = more signal;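 note: fluorescence read at 667 nm with signal to noise per printed feature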
# [12] = ATP-based viability of Huh7 replicon cells – cell-based, CellTiter-Glo luminescence, basal, 48 h, cytotoxicity control for HCV replication inhibitor project, primary screen (AID 1143); conditions: higher = more signal, called active from +8 up or from −8 down;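 note: Huh7 hepatoma cells carrying a hepatitis C replication reporter with no stimulus; test concentration not given here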
# [13] = Pseudomonas biofilm growth suppression – PAO1 strain, BacTiter-Glo luminescence, LB-PBS, primary screen (AID 1144); conditions: P. aeruginosa PAO1 biofilm, 12 h, higher = more signal
# [14] = basal CRE-LacZ reporter activity in PC12 – cell-based, unstimulated, primary screen (AID 1145); conditions: no forskolin, luminescence, 4.5 h, higher = more signal, called active from +8 up or from −8 down
# [15] = forskolin-driven CRE-LacZ activity in PC12 – cell-based, CRE-LacZ reporter, forskolin-stimulated, primary screen (AID 1146); conditions: luminescence, 4.5 h, higher = more signal, called active from +8 up or from −8 down;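 note: PC12 cells with 6xCRE LacZ reporter stimulated by forskolin 10 µM; beta-galactosidase reporter signal reflecting CREB driven transcription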
# [16] = target: Streptavidin (Streptomyces avidinii) (UniProt P22629); experiment: compounds binding control protein streptavidin – biophysical, small-molecule microarray, 635/667 nm fluorescence, artefact control for SMM compound annotation, primary screen (AID 1147); conditions: higher = more signal;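 note: signal reflects streptavidin binding to arrayed compounds as a control protein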
# [17] = probe aInhba binding on compound microarray – biochemical, small-molecule microarray, 635/667 nm fluorescence, primary screen (AID 1148); conditions: higher = more signal;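 note: score merges 667nm spot fluorescence with signal-to-noise for antibody binding to printed compounds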
# [18] = target: Torsin-1A (Homo sapiens) (UniProt O14656); experiment: TOR1A wild-type binding on microarray – cell lysate, small-molecule microarray, lysate, 635/667 nm, primary screen (AID 1149); conditions: COS7 hTOR1A-WT lysate, 635 nm fluorescence, higher = more signal
# [19] = target: Torsin-1A (Homo sapiens) (UniProt O14656); experiment: torsin A mutant lysate binding on microarrays – cell lysate, small-molecule microarray, COS7 lysate, 635/667 nm fluorescence, primary screen (AID 1150); conditions: COS7 hTOR1A mutant lysate, 635 nm fluorescence, higher = more signal;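 note: score pools 667 nm emission and signal to noise measuring lysate protein binding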
# [20] = system: Sonic hedgehog protein (Shh); experiment: Sonic hedgehog microarray binding compounds – biochemical, small-molecule microarray, 635/667 nm fluorescence, primary screen (AID 1151); conditions: 635 nm fluorescence, higher = more signal;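 note: Shh protein binding to compounds spotted on small-molecule microarray slides; score combines spot fluorescence intensity with signal-to-noise across triplicate slides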
# Sequence of Follistatin (Homo sapiens) (P19883 whole entry, looked up): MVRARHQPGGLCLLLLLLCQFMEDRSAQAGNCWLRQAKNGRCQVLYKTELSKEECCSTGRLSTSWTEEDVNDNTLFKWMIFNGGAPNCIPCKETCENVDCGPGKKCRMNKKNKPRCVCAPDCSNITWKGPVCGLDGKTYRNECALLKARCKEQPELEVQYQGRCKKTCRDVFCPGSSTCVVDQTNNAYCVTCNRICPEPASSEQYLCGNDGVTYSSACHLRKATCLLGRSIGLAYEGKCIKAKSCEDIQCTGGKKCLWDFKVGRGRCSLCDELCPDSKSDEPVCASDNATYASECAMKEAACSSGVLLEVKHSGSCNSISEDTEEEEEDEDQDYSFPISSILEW
# Sequence of Focal adhesion kinase 1 (Homo sapiens) (Q05397 whole entry, looked up): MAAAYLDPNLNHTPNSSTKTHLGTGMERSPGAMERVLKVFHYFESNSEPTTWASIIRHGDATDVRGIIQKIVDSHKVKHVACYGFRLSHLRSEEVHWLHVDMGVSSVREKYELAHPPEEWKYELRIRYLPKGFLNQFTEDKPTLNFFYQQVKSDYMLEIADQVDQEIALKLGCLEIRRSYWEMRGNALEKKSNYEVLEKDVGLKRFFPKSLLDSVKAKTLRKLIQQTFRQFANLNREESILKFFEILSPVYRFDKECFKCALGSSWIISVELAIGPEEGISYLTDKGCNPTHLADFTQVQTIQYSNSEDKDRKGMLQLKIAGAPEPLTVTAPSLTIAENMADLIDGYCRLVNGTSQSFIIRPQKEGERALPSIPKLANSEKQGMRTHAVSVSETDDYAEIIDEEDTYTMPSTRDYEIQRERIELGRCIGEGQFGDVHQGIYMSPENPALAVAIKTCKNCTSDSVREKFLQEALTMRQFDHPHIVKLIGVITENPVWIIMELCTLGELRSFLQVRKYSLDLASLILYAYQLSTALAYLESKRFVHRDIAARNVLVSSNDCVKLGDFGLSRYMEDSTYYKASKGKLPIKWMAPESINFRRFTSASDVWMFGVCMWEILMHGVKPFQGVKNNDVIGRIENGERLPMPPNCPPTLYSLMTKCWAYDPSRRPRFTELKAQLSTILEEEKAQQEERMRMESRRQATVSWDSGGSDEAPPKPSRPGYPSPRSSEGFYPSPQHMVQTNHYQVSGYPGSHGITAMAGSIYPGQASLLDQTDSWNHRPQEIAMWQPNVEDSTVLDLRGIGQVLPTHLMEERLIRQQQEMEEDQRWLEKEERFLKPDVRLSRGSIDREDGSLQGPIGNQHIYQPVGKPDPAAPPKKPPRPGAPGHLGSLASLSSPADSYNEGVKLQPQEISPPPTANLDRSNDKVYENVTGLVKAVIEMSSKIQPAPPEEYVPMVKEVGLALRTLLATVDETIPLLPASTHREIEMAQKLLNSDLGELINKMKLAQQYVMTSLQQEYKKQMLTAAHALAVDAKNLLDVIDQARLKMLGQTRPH
# Sequence of Streptavidin (Streptomyces avidinii) (P22629 whole entry, looked up): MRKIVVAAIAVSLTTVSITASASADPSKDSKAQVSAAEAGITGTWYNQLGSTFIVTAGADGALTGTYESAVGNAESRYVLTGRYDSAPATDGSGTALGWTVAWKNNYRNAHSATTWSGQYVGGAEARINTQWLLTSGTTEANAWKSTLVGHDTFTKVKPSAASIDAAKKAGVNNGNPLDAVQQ
# Sequence of Luciferin 4-monooxygenase (Photinus pyralis) (P08659 whole entry, looked up): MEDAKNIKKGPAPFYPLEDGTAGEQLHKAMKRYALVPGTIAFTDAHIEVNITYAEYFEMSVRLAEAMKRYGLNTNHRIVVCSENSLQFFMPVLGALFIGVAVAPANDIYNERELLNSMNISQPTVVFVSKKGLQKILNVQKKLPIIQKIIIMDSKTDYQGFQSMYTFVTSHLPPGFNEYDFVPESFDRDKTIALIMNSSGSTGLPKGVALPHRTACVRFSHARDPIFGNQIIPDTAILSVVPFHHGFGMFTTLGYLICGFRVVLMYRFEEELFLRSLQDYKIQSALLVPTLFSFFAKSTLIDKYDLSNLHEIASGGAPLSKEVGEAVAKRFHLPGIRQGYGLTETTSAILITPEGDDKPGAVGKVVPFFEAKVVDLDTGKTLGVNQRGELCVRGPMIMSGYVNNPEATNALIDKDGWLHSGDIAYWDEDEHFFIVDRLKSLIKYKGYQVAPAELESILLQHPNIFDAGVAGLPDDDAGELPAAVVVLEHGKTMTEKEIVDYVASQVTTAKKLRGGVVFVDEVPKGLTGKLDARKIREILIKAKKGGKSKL
# Sequence of Fibroblast growth factor 2 (Homo sapiens) (P09038 whole entry, looked up): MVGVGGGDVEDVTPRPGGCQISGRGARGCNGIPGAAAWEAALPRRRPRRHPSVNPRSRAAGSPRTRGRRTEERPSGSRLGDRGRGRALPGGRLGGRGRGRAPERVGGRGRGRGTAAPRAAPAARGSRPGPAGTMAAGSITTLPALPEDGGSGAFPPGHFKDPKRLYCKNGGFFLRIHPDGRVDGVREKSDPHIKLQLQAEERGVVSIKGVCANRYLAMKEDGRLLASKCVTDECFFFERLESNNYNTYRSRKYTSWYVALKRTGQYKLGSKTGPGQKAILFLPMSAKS
# Sequence of Torsin-1A (Homo sapiens) (O14656 whole entry, looked up): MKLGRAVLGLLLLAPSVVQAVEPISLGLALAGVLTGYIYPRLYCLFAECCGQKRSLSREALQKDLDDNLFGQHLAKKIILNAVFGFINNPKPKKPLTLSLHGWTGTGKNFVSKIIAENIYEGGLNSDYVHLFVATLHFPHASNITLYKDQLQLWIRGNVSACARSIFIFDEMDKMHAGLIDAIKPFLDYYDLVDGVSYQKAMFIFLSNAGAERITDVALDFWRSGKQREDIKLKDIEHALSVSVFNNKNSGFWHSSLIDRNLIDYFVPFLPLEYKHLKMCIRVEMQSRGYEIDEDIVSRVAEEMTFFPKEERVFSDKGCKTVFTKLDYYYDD
Compound,composite z-score [1],composite z-score [2],composite z-score [3],composite z-score [4],composite z-score [5],composite z-score [6],z-score [7],composite z-score [8],composite z-score [9],z-score [10],composite z-score [11],z-score [12],z-score [13],z-score [14],z-score [15],composite z-score [16],composite z-score [17],composite z-score [18],composite z-score [19],composite z-score [20]
COc1ccc(C(=O)Nc2cccc(CN3C(=O)[C@@]4(O[C@@H](CC(=O)N5Cc6ccccc6C[C@H]5CO)[C@H]([Si](C)(C)c5ccc(OC)cc5)[C@H]4C)c4ccccc43)c2)cc1,1.37,0.86,0.469,0.622,1.13,1.25,0.68,1.57,0.29,-1.52 (inactive),0.209,-5.04 (inactive),-0.473 (inactive),4.45 (inactive),-0.534 (inactive),0.395,-0.0095,0.726,0.488,2.06
C=C[C@H](C)[C@H](O)c1ccc(OCCO)cc1,-0.151,-1.55,0.151,-2.74,-0.74,-1.2,0.145,-0.91,-0.89,-24.9 (active),-0.965,-1.45 (inactive),0.733 (inactive),-0.272 (inactive),0.0034 (inactive),-1.29,-0.209,-2.73,-1.99,-0.773
COC(=O)c1nc2oc1CC[C@@H](CO)NC(=O)N(C)Cc1cn(nn1)C[C@H](Cc1ccccc1)NC2=O,0.0255,-0.151,-0.242,0.0318,0.905,1.06,0.457,0.17,0.536,0.376 (inactive),-0.0811,-0.0962 (inactive),0.0307 (inactive),4.65 (inactive),0.338 (inactive),-0.357,-0.016,-0.685,-1.25,0.337
CCCCCCC#C[Si](O[C@H](c1ccccc1)c1cn([C@H](C)c2ccccc2)nn1)(C(C)C)C(C)C,0.475,0.386,-0.159,0.574,0.441,0.555,3.27,0.547,0.144,0.425 (inactive),-0.0509,-0.658 (inactive),0.121 (inactive),-0.127 (inactive),0.15 (inactive),0.247,-0.361,0.381,1.26,0.573
COC(=O)[C@@]1(Cc2ccc(OC)cc2)[C@H]2c3cc(C(=O)N(C)C)n(Cc4ccc(OC)c(OC)c4)c3C[C@H]2CN1C(=O)c1ccccc1,1.26,1.25,0.96,0.844,0.745,-0.3,0.327,-0.257,0.951,1.72 (inactive),0.171,-2.97 (inactive),0.437 (inactive),0.583 (inactive),0.292 (inactive),1.67,0.55,0.258,1.17,-0.521
O=C1C2C=CC(C(O)c3cccc4ccccc34)N(n3cnnc3)C2C(=O)N1Cc1ccccc1 (stereo not given),0.968,-0.0247,0.699,0.798,0.355,0.406,-0.94,0.302,0.872,1.06 (inactive),1.24,0.251 (inactive),0.878 (inactive),0.425 (inactive),0.972 (inactive),0.225,1.28,0.104,-0.0432,0.177
[N-]=[N+]=NCc1ccccc1[C@@H]1OC(c2ccc(OCCCO)cc2)=N[C@]1(Cc1ccccc1N=[N+]=[N-])C(N)=O,1.81,1.26,0.73,1.01,1.28,0.853,0.737,-0.173,1.31,-3.4 (inactive),0.138,-1.91 (inactive),-0.089 (inactive),-0.128 (inactive),0.15 (inactive),2.16,0.32,0.571,0.373,-0.349
CCCCC(=O)N(Cc1ccccc1F)[C@@H]1CC(C(=O)NCCO)=C[C@H](Oc2c(I)cc(CO)cc2OC)[C@H]1O,1.28,1.25,1.38,0.96,1.51,2.04,-1.47,1.58,0.736,1.57 (inactive),1.91,-2.1 (inactive),-0.43 (inactive),0.673 (inactive),0.377 (inactive),-0.291,0.0541,1.68,0.769,2.45
C=CCC(OC(C)=O)[C@@H]1[C@@H](N(Cc2ccc(-c3cccc(C(F)(F)F)c3)o2)C(=O)Cc2ccc(OC)cc2)c2cc(OCCCO)ccc2N1C(=O)Cc1ccc(OC)cc1 (stereo not given in full),-0.381,-1.04,-0.127,-1.31,0.544,0.283,0.212,-0.0334,0.0267,0.781 (inactive),-0.294,-3.06 (inactive),-1.7 (inactive),0.484 (inactive),0.609 (inactive),-1.01,-0.154,-2.51,-1.2,0.514
CCOC(=O)C1=C[C@@H](C(C)(C)C)N(S(=O)(=O)c2ccc(C)cc2)[C@H]1c1ccc(Cl)c(Cl)c1,0.978,1.21,0.606,0.968,0.654,0.202,3.07,0.495,0.945,1.34 (inactive),0.28,-4.01 (inactive),0.599 (inactive),0.229 (inactive),0.303 (inactive),1.04,0.196,0.126,0.837,0.202
